What all share (settings): mRNA level, 48 h; actives raise or lower the signal
Read-out in test [1]: Bcl-2 (BID) gene, BID (gene 637)
Kind of test: LTEA_HepaRG_BID: Life Technologies and Expression Analysis (LTEA) Assay for Bcl-2 (BID) gene using HepaRG (AID 2283476). In outline: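 Gene expression by qRT-PCR in HepaRG cells after 48 h exposure, duplicate wells, eight half-log concentrations topping at 100 uM in 0.5% DMSO. Normalized to ACTB, GAPDH, POLR2A; bidirectional fitting relative to DMSO.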

Read-out in a further test: Caspase-3 (Homo sapiens) (UniProt P42574)
The test can be described thus: LTEA_HepaRG_CASP3: Life Technologies and Expression Analysis (LTEA) Assay for cysteine-aspartic acid protease (CASP3) using HepaRG (AID 2283477). In outline: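 In HepaRG liver cells dosed for 48 h at up to 100 uM (eight-point, duplicate), CASP3 expression changes are scored by qRT-PCR. Activity is fitted in both directions with 0.5% DMSO as baseline.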

Read-out in test [2]: Cytochrome P450 (CYP24A1), CYP24A1 (gene 1591)
The test can be described thus: LTEA_HepaRG_CYP24A1: Life Technologies and Expression Analysis (LTEA) Assay for Cytochrome P450 (CYP24A1) using HepaRG (AID 2283478). In outline: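 Human liver HepaRG cultures receive each chemical for 48 h across an eight-point half-log series topping at 100 uM in 0.5% DMSO. Induction or suppression of CYP24A1 mRNA is scored relative to vehicle after housekeeping-gene normalization.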

Read-out in test [3]: Cytochrome P450 (CYP1A2), CYP1A2 (gene 1544)
The test can be described thus: LTEA_HepaRG_CYP1A2: Life Technologies and Expression Analysis (LTEA) Assay for Cytochrome P450 (CYP1A2) using HepaRG (AID 2283479). In outline:
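Assesses CYP1A2 mRNA in human HepaRG liver cells after 48 h chemical exposure at up to 100 uM. Values come from qRT-PCR with bidirectional curve fitting relative to DMSO.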

Read-out in test [4]: cysteine-aspartic acid protease (CASP8), CASP8 (gene 841)
The test can be described thus: LTEA_HepaRG_CASP8: Life Technologies and Expression Analysis (LTEA) Assay for cysteine-aspartic acid protease (CASP8) using HepaRG (AID 2283480). In a few lines: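 Differentiated HepaRG cells in serum-free induction medium, 48 h exposure, eight-point half-log series from 100 uM in 0.5% DMSO, duplicates. CASP8 mRNA by qRT-PCR, normalized to ACTB, GAPDH, POLR2A; bidirectional fit versus DMSO.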

Read-out in test [5]: Cytochrome P450 (CYP2B6), CYP2B6 (gene 1555)
Kind of test: LTEA_HepaRG_CYP2B6: Life Technologies and Expression Analysis (LTEA) Assay for Cytochrome P450 (CYP2B6) using HepaRG (AID 2283481). In outline: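 Using 48 h treatment of HepaRG cells in serum-free induction medium, concentrations spanned half-log steps from 100 uM in 0.5% DMSO vehicle. CYP2B6 mRNA induction or loss is scored by qRT-PCR against DMSO.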

Read-out in test [6]: Cytochrome P450 2C19 (Homo sapiens) (UniProt P33261)
The test can be described thus: LTEA_HepaRG_CYP2C19: Life Technologies and Expression Analysis (LTEA) Assay for CYP2C19 using HepaRG (AID 2283482). In outline: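 Human HepaRG liver cells received test chemicals for 48 h (highest 100 uM, half-log dilutions in 0.5% DMSO). CYP2C19 mRNA induction or loss is read by multiplexed qRT-PCR and fitted in both directions versus vehicle.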

Read-out in a further test: CYP2C8 (gene 1558)
The test can be described thus: LTEA_HepaRG_CYP2C8: Life Technologies and Expression Analysis (LTEA) Assay for CYP2C8 using HepaRG (AID 2283483). In outline:
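Differentiated HepaRG cells in serum-free induction medium exposed 48 h in duplicate to 8 half-log concentrations from 100 uM in 0.5% DMSO. CYP2C8 mRNA by qRT-PCR normalized to ACTB, GAPDH, POLR2A; bidirectional fit versus DMSO.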

Read-out in another test: CYP2C9 (gene 1559)
The test can be described thus: LTEA_HepaRG_CYP2C9: Life Technologies and Expression Analysis (LTEA) Assay for CYP2C9 using HepaRG (AID 2283484). In outline:
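Differentiated human HepaRG cells in serum-free induction medium were exposed 48 h to chemicals in 8-point half-log series from 100 uM (0.5% DMSO), in duplicate. CYP2C9 mRNA was measured by qRT-PCR, normalized to ACTB/GAPDH/POLR2A, with bidirectional fitting versus DMSO.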

Read-out in a further test: CYP2E1 (gene 1571)
The test can be described thus: LTEA_HepaRG_CYP2E1: Life Technologies and Expression Analysis (LTEA) Assay for CYP2E1 using HepaRG (AID 2283485). In a few lines: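 HepaRG cells, plated 48 h, then exposed 48 h in serum-free induction medium to eight half-log concentrations from 100 uM in 0.5% DMSO, duplicate. CYP2E1 mRNA by qRT-PCR, normalized to ACTB/GAPDH/POLR2A; bidirectional fit versus DMSO.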

Read-out in a further test: CYP4A11 (gene 1579)
The test can be described thus: LTEA_HepaRG_CYP4A11: Life Technologies and Expression Analysis (LTEA) Assay for CYP4A11 using HepaRG (AID 2283486). In a few lines:
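Readout is CYP4A11 mRNA induction or suppression (qRT-PCR, ACTB/GAPDH/POLR2A normalization) in human HepaRG cells after 48 h chemical treatment, concentrations to 100 uM in 0.5% DMSO, fitted bidirectionally against vehicle.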

Read-out in test [7]: Cytochrome P450 3A4 (Homo sapiens) (UniProt P08684)
The test can be described thus: LTEA_HepaRG_CYP3A4: Life Technologies and Expression Analysis (LTEA) Assay for CYP3A4 using HepaRG (AID 2283487). In a few lines:
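Differentiated HepaRG cells in serum-free induction medium exposed in duplicate for 48 h to 8 half-log concentrations up to 100 uM in 0.5% DMSO. CYP3A4 mRNA measured by qRT-PCR normalized to ACTB, GAPDH and POLR2A; bidirectional fit versus DMSO.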

Read-out in test [8]: DNA damage-inducible transcript 3 (DDIT3), DDIT3 (gene 1649)
The test can be described thus: LTEA_HepaRG_DDIT3: Life Technologies and Expression Analysis (LTEA) Assay for DNA damage-inducible transcript 3 (DDIT3) using HepaRG (AID 2283488). In outline: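 HepaRG cells, 48 h after plating, exposed 48 h in serum-free induction medium to 8 half-log concentrations up to 100 uM in 0.5% DMSO, in duplicate. DDIT3 mRNA measured by TaqMan qRT-PCR, normalized to ACTB, GAPDH and POLR2A. Fitted bidirectionally against DMSO.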

Read-out in test [9]: Pro-epidermal growth factor (Homo sapiens) (UniProt P01133)
Kind of test: LTEA_HepaRG_EGF: Life Technologies and Expression Analysis (LTEA) Assay for Epidermal growth factor (EGF) using HepaRG (AID 2283489). In a few lines:
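EGF expression changes in human HepaRG cells are scored by bidirectional fitting relative to 0.5% DMSO controls. Chemicals are tested at eight half-log concentrations up to 100 uM for 48 h in serum-free induction medium.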

Read-out in test [10]: Early growth response protein 1 (EGR1) transcription factor, EGR1 (gene 1958)
The test can be described thus: LTEA_HepaRG_EGR1: Life Technologies and Expression Analysis (LTEA) Assay for Early growth response protein 1 (EGR1) transcription factor using HepaRG (AID 2283490). In outline:
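Differentiated HepaRG cells in serum-free induction medium exposed 48 hours, duplicate, to 8 half-log concentrations up to 100 uM in 0.5% DMSO. EGR1 mRNA measured by TaqMan qRT-PCR, normalized to ACTB, GAPDH, POLR2A; bidirectional fit versus DMSO.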

Read-out in test [11]: Ezrin (EZR), EZR (gene 7430)
Kind of test: LTEA_HepaRG_EZR: Life Technologies and Expression Analysis (LTEA) Assay for Ezrin (EZR) using HepaRG (AID 2283491). In outline:
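Differentiated human HepaRG cells, 48 h after plating, were exposed in serum-free induction medium for 48 hours to eight half-log concentrations up to 100 uM in 0.5% DMSO. EZR mRNA was measured by TaqMan qRT-PCR, normalized to ACTB, GAPDH and POLR2A, and fitted bidirectionally against DMSO.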

Read-out in test [12]: Cytochrome P450 3A7 (Homo sapiens) (UniProt P24462)
The test can be described thus: LTEA_HepaRG_CYP3A7: Life Technologies and Expression Analysis (LTEA) Assay for CYP3A7 using HepaRG (AID 2283492). In outline: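 Cells were thawed, plated, cultured 48 h, then treated for a further 48 h with chemicals (eight-point half-log series from 100 uM, 0.5% DMSO). RNA was isolated and CYP3A7 expression quantified by qRT-PCR normalised to ACTB, GAPDH and POLR2A.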

Read-out in another test: CYP3A5 (gene 1577)
The test can be described thus: LTEA_HepaRG_CYP3A5: Life Technologies and Expression Analysis (LTEA) Assay for CYP3A5 using HepaRG (AID 2283493). In a few lines:
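HepaRG cells, plated 48 h then in serum-free induction medium, dosed in duplicate for 48 h with eight half-log concentrations up to 100 uM in 0.5% DMSO. Gene mRNA by Fluidigm TaqMan qRT-PCR, normalized to ACTB, GAPDH, POLR2A.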

Read-out in test [13]: Cytochrome P450 4A22 (Homo sapiens) (UniProt Q5TCH4)
The test can be described thus: LTEA_HepaRG_CYP4A22: Life Technologies and Expression Analysis (LTEA) Assay for Cytochrome P450 4A22 (CYP4A22) using HepaRG (AID 2283495). In a few lines:
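Cryopreserved HepaRG cells, plated and cultured 48 h, then switched to serum-free induction medium and treated 48 h (duplicates, up to 100 uM, half-log steps, 0.5% DMSO). Expression change of CYP4A22 was fitted bidirectionally against vehicle.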

Read-out in test [14]: Fatty Acid-Binding Protein 1 (FABP1), FABP1 (gene 2168)
Kind of test: LTEA_HepaRG_FABP1: Life Technologies and Expression Analysis (LTEA) Assay for Fatty Acid-Binding Protein 1 (FABP1) using HepaRG (AID 2283494). In outline:
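Differentiated human HepaRG cells exposed 48 h in serum-free induction medium to eight half-log concentrations up to 100 uM (0.5% DMSO), duplicate. FABP1 mRNA by qRT-PCR, normalised to ACTB, GAPDH, POLR2A; bidirectional fitting against DMSO.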

Active and inactive are the calls of the source. How the source made its calls: active means hit-call score of the fitted dose curve at least 0.9, where 1 is the maximum; inactive means score below 0.9.

Cytochrome P450 2C19 (Homo sapiens), sequence (P33261 whole entry, looked up): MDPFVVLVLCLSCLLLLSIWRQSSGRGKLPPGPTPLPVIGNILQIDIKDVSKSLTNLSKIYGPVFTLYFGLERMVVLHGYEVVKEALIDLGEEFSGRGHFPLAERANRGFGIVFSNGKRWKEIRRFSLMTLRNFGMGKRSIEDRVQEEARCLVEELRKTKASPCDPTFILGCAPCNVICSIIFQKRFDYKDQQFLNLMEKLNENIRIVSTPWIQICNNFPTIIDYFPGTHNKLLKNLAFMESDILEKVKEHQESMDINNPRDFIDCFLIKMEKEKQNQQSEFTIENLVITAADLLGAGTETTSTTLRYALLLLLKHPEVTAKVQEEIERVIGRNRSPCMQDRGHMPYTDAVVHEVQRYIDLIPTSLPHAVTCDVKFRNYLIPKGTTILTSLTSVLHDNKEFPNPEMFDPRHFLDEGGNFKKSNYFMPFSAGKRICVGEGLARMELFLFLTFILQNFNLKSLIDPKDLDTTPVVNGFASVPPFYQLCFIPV
Caspase-3 (Homo sapiens), sequence (P42574 whole entry, looked up): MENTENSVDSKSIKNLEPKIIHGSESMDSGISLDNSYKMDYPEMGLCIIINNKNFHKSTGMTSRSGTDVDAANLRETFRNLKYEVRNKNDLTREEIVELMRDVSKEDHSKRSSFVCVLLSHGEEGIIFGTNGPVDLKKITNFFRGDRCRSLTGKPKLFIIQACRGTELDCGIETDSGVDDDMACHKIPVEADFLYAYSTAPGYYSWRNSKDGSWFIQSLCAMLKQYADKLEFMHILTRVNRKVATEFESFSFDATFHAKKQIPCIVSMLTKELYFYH
Cytochrome P450 3A7 (Homo sapiens), sequence (P24462 whole entry, looked up): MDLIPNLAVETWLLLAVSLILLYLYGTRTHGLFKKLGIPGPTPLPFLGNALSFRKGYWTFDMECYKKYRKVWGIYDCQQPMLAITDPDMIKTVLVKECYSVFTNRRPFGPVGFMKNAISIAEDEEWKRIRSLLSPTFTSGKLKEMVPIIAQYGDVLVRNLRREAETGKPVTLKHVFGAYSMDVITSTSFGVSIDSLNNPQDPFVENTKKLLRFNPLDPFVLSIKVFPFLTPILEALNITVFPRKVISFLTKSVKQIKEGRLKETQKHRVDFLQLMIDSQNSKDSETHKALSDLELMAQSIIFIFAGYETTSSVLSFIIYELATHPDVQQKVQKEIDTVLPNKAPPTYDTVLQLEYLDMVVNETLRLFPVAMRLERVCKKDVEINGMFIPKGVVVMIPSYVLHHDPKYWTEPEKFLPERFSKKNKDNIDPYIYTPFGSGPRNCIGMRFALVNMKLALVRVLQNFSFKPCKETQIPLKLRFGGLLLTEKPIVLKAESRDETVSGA
Cytochrome P450 3A4 (Homo sapiens), sequence (P08684 whole entry, looked up): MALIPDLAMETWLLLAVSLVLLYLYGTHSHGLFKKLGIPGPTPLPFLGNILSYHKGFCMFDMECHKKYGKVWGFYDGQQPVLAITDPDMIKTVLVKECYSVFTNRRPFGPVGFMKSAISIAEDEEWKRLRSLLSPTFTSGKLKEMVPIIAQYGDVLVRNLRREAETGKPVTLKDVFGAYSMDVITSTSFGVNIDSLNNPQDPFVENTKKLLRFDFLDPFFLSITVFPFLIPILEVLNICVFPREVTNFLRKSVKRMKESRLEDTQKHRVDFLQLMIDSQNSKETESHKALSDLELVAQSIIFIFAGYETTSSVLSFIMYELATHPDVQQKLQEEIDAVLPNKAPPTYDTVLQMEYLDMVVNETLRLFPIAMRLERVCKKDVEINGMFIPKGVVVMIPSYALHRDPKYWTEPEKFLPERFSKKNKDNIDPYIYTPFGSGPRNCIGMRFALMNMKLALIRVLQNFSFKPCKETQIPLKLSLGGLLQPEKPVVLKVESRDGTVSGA

For `CSC1=N[C@@](C)(c2ccccc2)C(=O)N1Nc1ccccc1`, the outcome (in test [1]; with Caspase-3 (Homo sapiens); in test [2]; in [4]; in test [9]; in the test with CYP3A5 (gene 1577)) was inactive. For the same compound, the AC50 (as a rule, the concentration at which the activity in the assay is half-maximal) in [3] was 25.4 µM (active); in test [5] it was 30.8 µM (active); in [6], 38.1 µM (active); with CYP2C8 (gene 1558) it was 34.6 µM (active); with CYP2C9 (gene 1559), 33.8 µM (active); in the test with CYP2E1 (gene 1571), 20.9 µM (active). Moreover, the AC50 with CYP4A11 (gene 1579) is 27.1 µM (active); in test [7] it was 67.6 µM (active); in test [8], 28 µM (active); in test [10], 31.9 µM (active); in test [11], 13.1 µM (active); in test [12], 25.6 µM (active). For the same compound, the AC50 in [13] was 30.6 µM (active).
Consider `CCOP(=S)(OCC)OC(Cl)C(Cl)(Cl)Cl` (stereo unspecified), for which the call (in test [1]; with Caspase-3 (Homo sapiens); in [2]; in [3]; in test [4]; in test [6]) was inactive. The compound was classed as inactive (in the test with CYP2C8 (gene 1558); with CYP2C9 (gene 1559); in the test with CYP2E1 (gene 1571); with CYP4A11 (gene 1579); in test [8]; in test [9]). Besides, the compound was classed as inactive (in test [10]; in test [11]; in test [12]; in the test with CYP3A5 (gene 1577); in test [13]). The values for the half-maximal activity concentration (AC50) in [5] and in test [7] were 24 µM (active) and 50 µM (active), respectively.
Take `C=C(C)[C@H]1Cc2c(ccc3c2O[C@@H]2COc4cc(OC)c(OC)cc4[C@@H]2C3=O)O1`: the result (in [1]; with Caspase-3 (Homo sapiens); in test [2]; in test [4]) was inactive. Moreover, the concentration at half-maximal activity (AC50) in [3] is 0.679 µM (active); in [5] it was 0.5 µM (active); in test [6], 2.75 µM (active); in the test with CYP2C8 (gene 1558), 1.36 µM (active); with CYP2C9 (gene 1559), 3.67 µM (active); in the test with CYP2E1 (gene 1571), 0.591 µM (active). Moreover, the AC50 is 0.838 µM (active) with CYP4A11 (gene 1579); 1.27 µM (active) in test [8]; 50 µM (active) in [9]; 15.7 µM (active) in test [10]; 1 µM (active) in [11]; 11.5 µM (active) in the test with CYP3A5 (gene 1577). For the same compound, the values for the concentration at half-maximal activity (AC50) in test [14] and in test [13] were 1.25 µM (active) and 0.834 µM (active), respectively.

(Values after PubChem BioAssay (EPA / NIEHS).)
